From PubChem BioAssay
Rows were chosen to be rich in hits. Some 7.1% of all compounds tested hit in one or more screens of this group.
ELG1 DNA repair: qHTS screen for small molecules that inhibit ELG1-dependent DNA repair in human embryonic kidney (HEK293T) cells expressing luciferase-tagged ELG1. HEK293T ELG1-luciferase reporter, luminescence, 16 h; DNA damage induced by 5-fluorouridine. Potency, µM (titrated, usually from 46.1 µM), actives largely listed as inhibitors. 330,000 compounds, 2.3% hits; also: nearly all actives have a fitted effect of over 55% in size
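Cells (2,000 per well) received 5-fluorouridine plus test compound or DMSO and were incubated 16 hr at 37 °C, 5% CO2. Luciferase activity was read by luminescence 30 min after ONE-Glo addition; signal suppression marked inhibition of damage-induced ELG1 function.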
ELG1 genotoxic: qHTS screen for small molecules that induce genotoxicity in human embryonic kidney (HEK293T) cells expressing luciferase-tagged ELG1 | HEK293T ELG1-luciferase reporter, luminescence, 16 h | Potency, µM (top dose mostly 46 µM), hits mostly activators | 330,000 compounds, 1.3% hits; also: nearly all actives have a fitted effect of over 60% in size
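Screening used a luciferase reporter fused to human ELG1 in HEK293T cells. Luminescence was read on a CCD plate imager after 16 hr exposure and 30 min ONE-Glo incubation.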
SW480 rerep: A quantitative high throughput screen for small molecules that induce DNA re-replication in SW480 colon adenocarcinoma cells; SW480 DNA re-replication, Hoechst DNA content imaging, 48 h; Potency, µM (series often up to 46.1 µM), usual class: activators; 340,000 compounds, 1.8% hits; also: nearly all actives have a fitted effect of over 55% in size
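Treated cells incubate 48 hr (37 C, 5% CO2), are stained 40 min with Hoechst, and nuclear fluorescence is enumerated; a rise in nuclei with high DNA signal marks re-replication.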
p53 reactivation: qHTS assay for re-activators of p53 using a Luc reporter; Potency, µM (doses to about 92.2 µM), most hits filed as activators; H1299 p53-A138V BP100-luciferase reporter, luminescence, 24 h; 320,000 compounds, 0.063% hits; also: nearly all actives have a fitted effect of over 45% in size
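H1299 (p53-null), stable ts p53-A138V + BP100-Luc; 1000 cells/well, Opti-MEM/10% FBS; cpd 4 pt, 1:5; 24 h, 37 deg C, 5% CO2; detection reagent 10 min RT; luminescence.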
MCF10A rereplic: A quantitative high throughput screen for small molecules that induce DNA re-replication in MCF 10a normal breast cells. Potency, µM (series often up to 46.1 µM), actives largely listed as activators. 350,000 compounds, 2.9% hits. MCF 10A DNA re-replication, Hoechst nuclear intensity, 48 h; also: nearly all actives have a fitted effect of over 50% in size
AT treatment: qHTS Assay for Identifying a Potential Treatment of Ataxia-Telangiectasia | F2112 A-T fibroblasts, KAP-1 phosphorylation AlphaLISA; neocarzinostatin DNA damage 30 min before lysis | Potency, µM (series often up to 57.5 µM), most hits filed as activators | 320,000 compounds, 0.19% hits | AID 485349, 2010; also: nearly all actives have a fitted effect of over 45% in size
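hTERT-immortalized A-T patient fibroblasts (F2112), 500 cells/well in OPTI-MEM, 1% FBS, got compounds for 60 min, then NCS for 30 min at 37C. Lysates were then assayed for phospho-KAP-1 by AlphaLISA (anti-pKAP1 donor, anti-KAP1 acceptor beads), 6 hr at 25C.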
Hits are given with their value; i = inactive; ? = inconclusive; nt = no result shown; [ ] = remark or other dose. Calls follow the shape of the dose curve; as a rule, active = well fitted curve in the direction sought with a large enough effect; inconclusive = small, poorly fitted or top-dose-only effect, or another doubt; inactive = no such curve, though single readings can be large; an effect the other way counts as inactive or inconclusive.

SMILES	ELG1 DNA repair	ELG1 genotoxic	SW480 rerep	p53 reactivation	MCF10A rereplic	AT treatment
N#Cc1cc2c(=O)n3ccccc3nc2n(Cc2ccco2)c1=NC(=O)c1ccco1	i	i	i	i	23µM	i
COc1ccc(-c2c(=O)n(OCc3ccccn3)c3ccccc3[n+]2[O-])cc1OC	13µM	i	i[9.22 µM]	i	i	i
CC(=O)N1CCN(C(=O)c2cc3ccccc3o2)CC1	?	i	i	i	i	i
O=C(CC12CC3CC(CC(Br)(C3)C1)C2)NC1CCCC1	i	i	i	i	i	i
CCc1ccc(NC(=O)C(=S)NC2CCCCC2)cc1	?	8.2µM	i	i	?	i
Cc1ccc(OC(=O)c2ccc3nc(C)sc3c2)cc1	?	2.9µM	i	i	i	i
CN(C)S(=O)(=O)c1ccc(NC(=O)CSc2nc3ccccc3n2-c2ccccc2)cc1	?	i	i	i	i	i
COCCN(C(=O)CCl)C(C(=O)NC1CCCCC1)c1ccccc1C (stereo unspecified)	21µM	i	13µM	i	?	i
O=c1cnnc(N/N=C/c2ccccn2)[nH]1	?	i	?	i	?	i
O=C(OCC(=O)N1CCN(c2ccc(F)cc2)CC1)c1cnc2ccccc2n1	?	i	i	i	i	i
O=C(CNC(=O)c1ccccc1O)N/N=C/c1cc(Br)ccc1OC(=O)/C=C/c1ccco1	4.1µM	i	?	i	i	i
c1ccc(-n2ncc3c(NCCCN4CCOCC4)ncnc32)cc1	?	?	i	i	i	i
O=C(NCC1CCCO1)c1ccc(S(=O)(=O)N2CCC(c3nc4ccc(Cl)cc4[nH]3)CC2)cc1 (stereo unspecified)	13µM	i	i	i	i	i
O=C(NCCCN1CCOCC1)c1cc(-c2ccccc2)on1	?	18µM	?	?	i	i
Cc1ccc(C)c(N/C(N)=N/c2nc(C)cc(C)n2)c1	i	i	i	i	i	i
CCCC(=O)Nc1ccc2c(c1)nc(CN1CCN(C(=O)OCC)CC1)n2CC	?	i	9.2µM	i	7.3µM	i
CCOc1ccc(N(CC(=O)Nc2cccc(Br)c2)S(C)(=O)=O)cc1	i	i	i	i	i	i
CCOC(=O)C1(CCCc2ccccc2)CCN(Cc2cn(CC)nc2C)CC1	i	i	?	i	?	i
CCCNC(=O)C1CC(=O)N(c2ccc(OCc3ccc(Cl)cc3)cc2)C1 (stereo unspecified)	?	1.8µM	i	i	i	i
Nc1nn(-c2ccccc2)c(N)c1N=Nc1ccccc1	?	15µM	5.2µM	?	5.8µM	i
O=C(CCc1ccc(S(=O)(=O)NCCc2ccccc2)cc1)N1CCN(Cc2ccc3c(c2)OCO3)CC1	23µM	i	nt	i	nt	i
Cc1ccc(O)c(-c2cc(-c3cccc(F)c3)n[nH]2)c1	?	i	?	?	25.9µM	i
Cc1ccccc1C(=O)N=c1c(C#N)cc2c(=O)n3cccc(C)c3nc2n1Cc1ccco1	i	i	nt	i	nt	i
C(=C\c1ccccc1)/CSc1nnc(-c2ccncc2)n1Cc1ccco1	?	i	i	i	i	i
CC[C@]12c3[nH]c4ccc(OC)cc4c3CCN1C(=O)C(CC(=O)NCCN1CCOCC1)C[C@@H]2C(=O)N1CCN(C(=O)c2ccco2)CC1 (stereo partly specified)	i	i	i	i	i	i
SMILES	ELG1 DNA repair	ELG1 genotoxic	SW480 rerep	p53 reactivation	MCF10A rereplic	AT treatment
CCOC(=O)c1c(C)[nH]c(C)c1S(=O)(=O)N1CCCCC1	i	i	i	i	i	i
CN(C)N1C(N)=C(C#N)C(c2ccc3c(c2)OCO3)C2=C1CCCC2=O (stereo unspecified)	i	i	i	i	i	i
CCN1CCN(c2ccc(S(=O)(=O)N3CCCCC3)cc2NC(=O)/C=C/c2cc(OC)ccc2OC)CC1	?	?	i	i	20.6µM	i
CCOC(=O)c1csc(NC(=O)C2=COCCO2)n1	?	9.2µM	?	i	i	i
Cc1cccc(C)c1OC(=O)CSc1nnc(-c2ccccc2O)o1	?	i	i	i	18µM	i
Cc1nn(-c2ccccc2)c(N)c1N=Nc1ccccc1	?	?	?	?	?	i
COC(=O)c1cc(COc2ccc3oc(C)c(C(=O)OC)c3c2)c(C)o1	?	i	18µM	i	15µM	i
CCCC[C@H](O)c1ccccc1	nt	nt	i	nt	i	nt
Nc1ccc(N2CCCCCC2)cc1	?	i	nt	i	nt	i
S=C(c1ccc(-c2ccccc2Cl)o1)N1CCOCC1	?	13µM	i	?	i	i
CCN(C(=O)C1CCCN(c2ncnc3c2nc2n3CCCCC2)C1)c1cccc(Cl)c1 (stereo unspecified)	21µM	i	i	i	?	i
Cc1ccc(C(C)C)c(OCCCN(C)Cc2ccccc2)c1	i	i	?	i	23.1µM	35.5µM
NS(=O)(=O)c1ccc(CCNC(=O)CNCCc2ccc(C(F)(F)F)cc2)cc1	21µM	i	i	i	i	i
O=S(=O)(Oc1ccc(C(=S)N2CCOCC2)cc1)c1ccc(Cl)cc1	i	i	?	i	?	i
O=C(O)c1ccccc1-c1ccc(C(F)(F)F)cc1	nt	nt	i	nt	i	nt
Cc1ccc(NC(=O)COC(=O)c2ccc(S(=O)(=O)N3CCCC3)cc2)cc1	i	i	i	i	i	i
Cc1ccc(S(=O)(=O)Oc2ccccc2N2C(=O)C3C4CCC(C4)C3C2=O)cc1 (stereo unspecified)	i	i	i	i	i	i
C/C(=N\NC(=O)c1ccc2c(c1)OCO2)c1ccc(NC(=O)CCCC(=O)O)cc1	i	i	i	?	i	i
CC1(C)CC(=O)C(C=Nc2ccc(C(=O)c3ccccc3)cc2N=CC2=C(O)CC(C)(C)CC2=O)=C(O)C1	i	i	?	i	5.8µM	i
CC(=O)Oc1ccc(C(=O)NCCc2ccccc2)cc1	?	i	i	i	i	i
CC(C)(C)c1csc(NC(=O)C2=COCCO2)n1	?	?	i	?	i	i
CN(Cc1ccccc1)CC(O)COc1ccc(CNCc2ccc(Cl)s2)cc1 (stereo unspecified)	i	i	21µM	i	16µM	i
Cc1cccc(N2CCN(C(=O)CSc3ccc4c(c3)OCCO4)CC2)c1C	11.2µM	i	i	i	?	i
CCN(CC)C(=O)c1[nH]cnc1C(=O)NCC(=O)OC(C)(C)C	i	i	i	i	i	i
Cc1ccc2nc(-c3ccncc3)[nH]c2c1	?	12µM	i	i	i	i
O=C(NCc1n[nH]c(=O)c2ccccc12)C1CC(=O)N(c2ccc(Cl)cc2)C1 (stereo unspecified)	i	i	i	i	i	i
COc1ccc(C(=O)NCCCOc2cccnc2)cc1OC1CCN(C(C)=O)CC1	i	i	i	i	i	i
